Test results reported in PubChem BioAssay.
Records with an inconclusive call do not appear. Calls of active or inactive are those of the source.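 The calls were made as follows, unless noted: active = Her2 level under about 52% in both replicate screens, with viability over 70% of control (limit read from the data); inconclusive = Her2 under the limit in one screen only, or viability under 70%; inactive = Her2 level above the set limit.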

What was measured:
[1] = Her2 expression decrease, cell viability multiplex – SKBR3 breast tumor cells, AlphaScreen, ATP viability, primary screen (AID 461); conditions: SKBR3 Her2 protein level, 18-24 h, measured here: SKBR3 viability, ATP luminescence, at 10 µM;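 as to Her2 level: lower value means less Her2 protein in the cells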;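 as to viability: percent of carrier control wells set as 100% viability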
[2] = target: Receptor tyrosine-protein kinase erbB-2 (Homo sapiens) (UniProt P04626); assay: as above; conditions: 18-24 h, at 10 µM, stronger effect = lower value
[3] = reduced viability of SK-BR-3 breast cancer cells – cell-based, 24 h, human, pilot screen (AID 572;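 active = viability at or below 10% of carrier control in both of two separate runs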;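 also: compound exposure lasted between 18 and 24 h rather than exactly 24 h; 100% = carrier-treated control wells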); conditions: SK-BR-3 viability, CellTiter-Glo luminescence, at 10 µM, stronger effect = lower value
[4] = HUVEC growth inhibition – cell-based, human, primary screen (AID 575;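 active = viability at or below 30% in both replicate assays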;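 also: 100% = median of untreated cell wells with 0.1% DMSO on each plate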); conditions: HUVEC proliferation, CellTiter-Glo luminescence, 72 h; at 10 µM; stronger effect = lower value
[5] = H69AR cell proliferation blockers – human, duplicate replicates, primary screen (AID 580;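 active = viability at or under a set limit in both replicates, limit being median viability minus 3 SD, cut at about 48% in these data, passing the limit was not always enough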;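 also: 100% = mean luminescence of untreated wells and 0% = no signal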); conditions: H69AR lung tumor cells viability, ATP luminescence, 72 h; at 10 µM; stronger effect = lower value
[6] = MRP1 drug-resistance reversers in H69AR cells – cell-based, doxorubicin co-treatment, pilot screen (AID 601;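 active = viability loss from added drug above about 55%, and viability with drug at most 40%, in both replicates, limit read from the data, passing the limit was not always enough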); conditions: CellTiter-Glo, 72 h, at 10 µM; for differential viability (reversal): stronger effect = higher value
[7] = yeast transport mutant growth inhibition pilot in 384-well plates, post-Golgi transport modulator project (AID 636; in the data active = inhibition above about 31%); conditions: absorbance 615 nm, about 18 h, stronger effect = higher value
[8] = growth suppression of yeast trafficking mutant, preliminary HTS, modulators of trafficking downstream of Golgi apparatus project, 1536-format plate, OD 615 nm (AID 637; in the data active = inhibition above about 30%); conditions: yeast transport mutant growth, absorbance 615 nm, 18 h; stronger effect = higher value
[9] = S. cerevisiae growth inhibition in permissive medium (OD615), pilot counter-assay for S. cerevisiae lifespan shortening project, permissive growth control (AID 705;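 active = growth inhibition above 25% in both replicates, a cutoff set 3 SD above the mean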); conditions: OD615, 24 h, at 10 µM, stronger effect = higher value
[10] = S. cerevisiae growth inhibition in restrictive medium, OD615, pilot screen, restrictive growth control, yeast lifespan reduction project (AID 706;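 active = growth inhibition above a set limit, 3 SD over mean compound inhibition, in both replicates, cut at about 43% in these data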;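 also: modified DeaD lifespan yeast strain shifted to restrictive glucose medium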); conditions: OD615, 48 h, at 10 µM, stronger effect = higher value
[11] = doxorubicin toxicity protection in MRP-1 cells – H69AR cells, CellTiter-Glo, duplicate, MRP-1 activator project, pilot screen (AID 807;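 active = viability increase at or above a cutoff of the median across tested compounds plus 3 SD, cut at about 8.5% in these data, passing the limit was not always enough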;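 also: compound pretreatment 18-22 h then 72 h combined with doxorubicin; 0% = doxorubicin alone and 100% = vehicle without doxorubicin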); conditions: H69AR viability with doxorubicin, CellTiter-Glo luminescence; at 10 µM; stronger effect = higher value
[12] = viability of HCT116 without oncogenic beta-catenin – human colon tumor cells, pilot screen (AID 823;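 active = cell viability at or below a set limit in both duplicate runs, the limit being the all-compound median minus 4 SD, cut at about 23% in these data, passing the limit was not always enough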;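 also: 0% = wells killed by 20 µM Hyamine and 100% = untreated DMSO cell wells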); conditions: HCT116 beta-catenin knockout viability, CellTiter-Glo, 60 h; at 10 µM; stronger effect = lower value
[13] = viability of PTEN-null HCT116 cells – cell-based, HCT116 clonal line, CellTiter-Glo, pilot screen (AID 824;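 active = viability at or below 27.92% in each of two runs, the all-compound median minus 4 SD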;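 also: 0% = 20 µM Hyamine control and 100% = vehicle cell control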); conditions: HCT116 PTEN-deleted viability, 60 h, at 10 µM, stronger effect = lower value
[14] = RAM pathway blockade in budding yeast – dse1pr::URA3 reporter, 5-FOA selection, pilot screen (AID 869;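 active = inhibition over a set limit, the all-compound mean plus 3 SD, in both replicate runs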;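 also: 0% = DMSO wells with no growth and 100% = 10 µM 1-NA-PP1 with full growth; RAM network block rescues cells from 5-FOA so hits raise OD615 growth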); conditions: S. cerevisiae dse1pr::URA3 5-FOA growth, OD615, 2 d; at 10 µM; stronger effect = higher value; strain carries analog-sensitive mutant Cbk1 kinase
[15] = RAM signaling pathway blockade in yeast – S. cerevisiae, Pdr1DBD-CYC8 efflux-inhibited sensitized strain, primary screen (AID 1298;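 active = RAM network inhibition above 8.4% in each of two replicates, 3 SD over the compound average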;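 also: 0% = DMSO untreated cells without growth and 100% = 10 µM 1-NA-PP1 full growth; higher means more yeast growth rescued from 5-FOA killing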); conditions: S. cerevisiae cbk1-as DSE1-URA3 strain, 5-FOA growth OD615, 2 d; at 50 µM; stronger effect = higher value
[16] = H69AR cells + 2 uM doxorubicin, measured here: viability with 2 uM doxorubicin, stronger effect = lower value
[17] = H69AR cells, compound alone cytotoxicity

Chain of Receptor tyrosine-protein kinase erbB-2 (Homo sapiens) (P04626 whole entry, looked up): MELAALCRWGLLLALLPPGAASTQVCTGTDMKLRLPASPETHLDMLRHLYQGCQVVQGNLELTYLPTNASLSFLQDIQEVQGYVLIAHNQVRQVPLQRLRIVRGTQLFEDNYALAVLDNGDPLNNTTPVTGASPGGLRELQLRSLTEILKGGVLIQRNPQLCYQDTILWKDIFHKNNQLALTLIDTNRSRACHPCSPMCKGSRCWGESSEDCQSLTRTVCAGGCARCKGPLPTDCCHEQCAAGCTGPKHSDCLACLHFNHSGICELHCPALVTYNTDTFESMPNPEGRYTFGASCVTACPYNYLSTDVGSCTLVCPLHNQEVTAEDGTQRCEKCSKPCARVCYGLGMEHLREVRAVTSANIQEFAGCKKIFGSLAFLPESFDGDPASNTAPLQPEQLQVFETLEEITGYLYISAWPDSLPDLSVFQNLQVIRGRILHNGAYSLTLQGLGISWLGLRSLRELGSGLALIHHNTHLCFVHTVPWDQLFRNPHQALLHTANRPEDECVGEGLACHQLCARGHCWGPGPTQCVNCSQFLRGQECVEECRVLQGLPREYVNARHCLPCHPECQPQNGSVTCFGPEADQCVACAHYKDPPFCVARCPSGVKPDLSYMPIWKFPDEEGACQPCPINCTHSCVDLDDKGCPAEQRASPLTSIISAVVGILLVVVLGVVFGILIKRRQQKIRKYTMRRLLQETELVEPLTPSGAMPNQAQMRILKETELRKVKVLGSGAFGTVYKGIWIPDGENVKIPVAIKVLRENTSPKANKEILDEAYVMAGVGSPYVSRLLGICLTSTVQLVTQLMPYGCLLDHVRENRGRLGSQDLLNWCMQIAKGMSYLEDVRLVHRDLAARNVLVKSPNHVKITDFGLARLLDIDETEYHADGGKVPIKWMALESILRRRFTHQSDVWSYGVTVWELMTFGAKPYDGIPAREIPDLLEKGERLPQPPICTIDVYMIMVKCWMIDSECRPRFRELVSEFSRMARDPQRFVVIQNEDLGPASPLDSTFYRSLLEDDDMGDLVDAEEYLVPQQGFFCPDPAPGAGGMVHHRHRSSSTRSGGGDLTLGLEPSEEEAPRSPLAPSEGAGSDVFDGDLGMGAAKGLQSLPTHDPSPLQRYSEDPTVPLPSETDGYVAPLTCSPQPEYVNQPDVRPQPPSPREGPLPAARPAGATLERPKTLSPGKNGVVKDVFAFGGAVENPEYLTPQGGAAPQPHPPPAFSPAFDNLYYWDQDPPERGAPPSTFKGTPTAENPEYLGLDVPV

Row | Structure (SMILES) | viability [1] | Her2 level [2] | viability [3] | viability [4] | viability [5] | differential viability (reversal) ([6]; H69AR cells + 2 uM doxorubicin) | viability [6, 16] | viability [6, 17] | inhibition [7] | inhibition [8] | growth inhibition [9] | growth inhibition [10] | viability increase [11] | viability [12] | viability [13] | inhibition [14] | RAM network inhibition [15]
1 | O=C1NC2(Nc3ccccc31)C(=O)Nc1ccccc12 (centres undefined) | 99% | 83% (inactive) | 99% (inactive) | 86.8% (inactive) | 156% (inactive) | 58.3% (inactive) | 97.3% | 156% | -4.86% (inactive) | -3.44% (inactive) | 0.15% (inactive) | -6.17% (inactive) | -3.77% (inactive) | 98.8% (inactive) | 85.2% (inactive) | 1.85% (inactive) | 2.35% (inactive)
2 | CN(CCNS(=O)(=O)c1ccc2c(c1)oc(=O)n2C)Cc1ccccc1 | 86% | 99% (inactive) | 86% (inactive) | 90.7% (inactive) | 98.1% (inactive) | 10.2% (inactive) | 87.9% | 98.1% | -2.95% (inactive) | -2.33% (inactive) | -2.83% (inactive) | 5.57% (inactive) | -1.52% (inactive) | 97.5% (inactive) | 90.2% (inactive) | 2.44% (inactive) | 4.66% (inactive)
3 | N#C/C(C(=O)N1CCOCC1)=C1/SC=C(c2ccccc2)N1c1ccccc1 | 102% | 92% (inactive) | 102% (inactive) | 107% (inactive) | 96.1% (inactive) | 4.83% (inactive) | 91.3% | 96.1% | -7.57% (inactive) | 1.67% (inactive) | -1.56% (inactive) | -17.9% (inactive) | -1.27% (inactive) | 96.6% (inactive) | 95% (inactive) | 2.57% (inactive) | 1.55% (inactive)
4 | COC1CCCCC1Nc1cccc(SC)c1 (centres undefined) | 100% | 112% (inactive) | 100% (inactive) | 104% (inactive) | 88.3% (inactive) | 10.6% (inactive) | 77.7% | 88.3% | -3.25% (inactive) | -3% (inactive) | -1.82% (inactive) | -18.4% (inactive) | -3.29% (inactive) | 80.6% (inactive) | 75.1% (inactive) | 1.83% (inactive) | 7.2% (inactive)
5 | c1ccc(C2(Cn3ccc4ccccc43)OCCO2)cc1 | 89% | 104% (inactive) | 89% (inactive) | 93.7% (inactive) | 94.9% (inactive) | 7.87% (inactive) | 87.1% | 94.9% | -0.78% (inactive) | 3.44% (inactive) | -4.05% (inactive) | -10.5% (inactive) | -3.2% (inactive) | 81.6% (inactive) | 81.8% (inactive) | 1.63% (inactive) | 6.65% (inactive)
6 | CC1(C)CC(=O)C(C=NCC2CCNCC2)=C(O)C1 | 104% | 117% (inactive) | 104% (inactive) | 106% (inactive) | 93.8% (inactive) | -4.75% (inactive) | 98.5% | 93.8% | 1.04% (inactive) | 1.67% (inactive) | -20.1% (inactive) | -16.9% (inactive) | -1.11% (inactive) | 92.2% (inactive) | 92.3% (inactive) | 2.66% (inactive) | 6.82% (inactive)
7 | CCOC(=O)N1CCN(Cc2nc3c(c(=O)n(C)c(=O)n3C)n2Cc2ccc(F)cc2)CC1 | 86.5% | 101% (inactive) | 86.5% (inactive) | 92.9% (inactive) | 72.6% (inactive) | -0.205% (inactive) | 72.8% | 72.6% | -4.27% (inactive) | 3.67% (inactive) | -5.48% (inactive) | 5.73% (inactive) | -3.14% (inactive) | 93.3% (inactive) | 81.7% (inactive) | 0.44% (inactive) | 0.36% (inactive)
